HEK cytotox – kills HEK 293 cells; HEK 293 viability, ATP luminescence (CellTiter-Glo), 48-72 h; Potency, µM (series often up to 115 µM), hits mostly inhibitors; 6.6% of 94,000 active; AID 1345083; further: nearly all actives have a fitted effect of over 60% in size
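Viability of HEK 293 cells, plated at 250 cells/well, was judged by cellular ATP after compound treatment for 48 or 72 hr. Luminescence was imaged 10 min after CellTiter-Glo addition at room temperature.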
GPT2 inh – GPT2 alanine aminotransferase inhibition; Q8TD30; Potency, µM (doses to about 57.7 µM), usual class: inhibitors; Recombinant GPT2, coupled pyruvate oxidase/HRP Amplex Red fluorescence; 0.25% of 100,000 active; AID 1671188; further: nearly all actives have a fitted effect of over 60% in size
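Recombinant GPT2 (10ng/uL) with 250uM a-KG and 2mM L-alanine, 30 min at room temperature, in HEPES pH 7.5 buffer. Pyruvate detected by pyruvate oxidase/HRP/Amplex Red fluorescence after 30 min in the dark; AOA (50uM) as positive control.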
Luciferase inh – inhibitors of firefly (Photinus pyralis) luciferase. purified P. pyralis luciferase, luminescence, biochemical. 2.5% of 76,000 active. Potency, µM (series often up to 115 µM), actives largely listed as inhibitors. P08659; further: nearly all actives have a fitted effect of over 65% in size
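Inhibitors were tested against purified firefly luciferase in a biochemical, low-substrate format (both substrates at 10uM) and luminescence measured with a CCD imager.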
NPR1 antag – antagonists of human natriuretic peptide receptor Npr1. Potency, µM (doses to about 46.3 µM), usual class: inhibitors. AID 1347048. HEK293 hNpr1 GloSensor cGMP, ANP-stimulated luminescence. 1.6% of 76,000 active; calls by dose curve; further: nearly all actives have a fitted effect of over 60% in size
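Compound pre-incubated 30 min at room temperature on GloSensor-loaded HEK293 cells stably carrying hNpr1 and the pGS-40F cGMP biosensor. Stimulation uses hNppA at 0.1 nM final; luminescence is taken at baseline and 20 min post-agonist.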
NIH3T3 tox – NIH 3T3 cell cytotoxicity; NIH 3T3 viability, CellTiter-Glo ATP luminescence, 48-72 h; Potency, µM (titrated, usually from 96.7 µM), most hits filed as inhibitors; 4.3% of 94,000 active; further: nearly all actives have a fitted effect of over 55% in size
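Mouse fibroblast NIH 3T3 cells, 400 per well, received compound via pintool and were incubated for 48 or 72 hr prior to CellTiter-Glo ATP luminescence measurement.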
A number is an active result; – = inactive; ? = inconclusive; · = not tested or not shown. Compounds with a hit are over-represented: about 10% of the library has one in this group of screens. Unless noted, the call rests on the fitted dose curve; in most records, active means well fitted curve in the direction sought with a large enough effect; inconclusive means small, poorly fitted or top-dose-only effect, or another doubt; inactive means no such curve, though single readings can be large; an effect the other way counts as inactive or inconclusive.

SMILES	HEK cytotox	GPT2 inh	Luciferase inh	NPR1 antag	NIH3T3 tox
CCN1c2cc(C(=O)Nc3cccc(Br)c3)ccc2C(=O)N2CCCCCC21 (stereo not given)	17.8µM	–	–	–	28.2µM
CC(C)CNc1nccc(C2(c3ccccc3Cl)CCNCC2)n1	25.1µM	–	–	–	28.2µM
O=C(COc1ccccc1)N1CCOCC12CCN(Cc1ccccc1)CC2	45µM	?	–	–	?
COc1ccc(-c2cccc(C(=O)N3CCN(C(=O)Nc4ccccc4)CC3)c2)nn1	–	·	·	·	–
Cc1ccc(Nc2ccnc(N3CCC(NC(=O)Nc4ccc(Cl)cc4)CC3)n2)cc1	25µM	–	·	·	22µM
O=C(NCc1cccnc1)c1cn2cc(-c3ccccc3)sc2n1	50µM	–	·	·	?
Cc1cc(CNC(=O)Cc2nonc2C)c2[nH]c(-c3ccccc3)c(C)c2c1	?	–	10µM	–	–
COc1cccc(CN2Cc3nc(-c4ccsc4)ccc3OCC2=O)c1	?	–	–	–	?
COc1ccccc1-c1cccc(C(=O)N2CCN([S+](=O)([O-])c3ccccc3)CC2)c1	32µM	–	·	·	?
COC(=O)Nc1cc(-c2cccnc2)nn1-c1ccccc1	?	–	·	·	?
O=C(Nc1ccccc1)c1ccc(N2CC3CCC(C2)N3CC(F)(F)F)nn1	?	–	·	·	–
CN(C)C(=O)NC1CCN(c2nccc(Nc3ccccc3Cl)n2)CC1	45µM	–	·	·	28µM
CCC(Cn1ccnc1)NC(=O)c1cccc(NCc2ccc(F)cc2)c1 (stereo not given)	?	–	–	–	?
COc1ccc(OC)c(S(=O)(=O)N[C@H]2CO[C@H]3[C@@H]2OC[C@H]3OC(=O)Nc2cccc(C(C)=O)c2)c1	–	–	–	–	–
COc1ccc2ccc(OCc3nc(C(=O)N4CCC(NC(C)=O)CC4)co3)cc2c1	?	–	–	–	?
Cn1cc(-c2cccc(CCOc3cnc4c(ccn4CC(=O)O)c3)c2)cn1	–	–	71µM	–	?
CN1CCN(C(CN)C2CCCCC2)CC1 (stereo not given)	?	–	·	·	45µM
Fc1ccc2nc(CO[C@H]3CN(Cc4ccccn4)C[C@H]3F)[nH]c2c1	–	–	–	–	–
COc1ccc(CCC(=O)N2CCC3(CC2)CC(OC)CCO3)cc1 (stereo not given)	–	–	–	–	–
Cc1noc(C)c1-c1cc2cc(C(C)C)oc2c(-c2c(C)noc2C)n1	?	–	–	–	?
O=C(NC1CC1)C1CCCN(Cc2cccc(-c3cccs3)c2)C1 (stereo not given)	40µM	–	·	·	?
O=C(Cc1cccc(F)c1)N1CCC(OCCOc2cccnc2)CC1	–	–	·	·	–
COc1ccc(C(=O)N2C[C@@H]3C[C@H](C2)c2ccc(NC(=O)Nc4cccc(C#N)c4)c(=O)n2C3)cc1	?	–	25µM	–	?
COc1ccccc1-c1ccc(CN)cc1	?	–	·	·	?
Cc1ccsc1C(=O)N1CCC(n2nccc2NC(=O)c2cccc(F)c2)CC1	–	–	–	–	–
SMILES	HEK cytotox	GPT2 inh	Luciferase inh	NPR1 antag	NIH3T3 tox
COc1ccc(C(=O)N2CCC[C@@H]2C(=O)N2CCC(N3CCOC3=O)CC2)cc1	–	–	·	·	–
CCC(C)NC(=O)c1cc(-c2ccc(C(F)(F)F)cc2)nc2c1cnn2C (stereo not given)	–	·	·	·	?
COC(=O)[C@@H]1Cc2c([nH]c3ccccc23)[C@H]2C[C@H](NCCNC(C)=O)C[C@@H](c3ccccc3)N21	89µM	–	–	–	?
Cc1cc(C(=O)N2CCC(Cc3nc(-c4cccnc4)n[nH]3)C2)nn1C (stereo not given)	–	–	–	–	–
CC(=O)N1CCCN(C(=O)c2cc(-c3cc(Cl)cc(Cl)c3)nc3c2cnn3C)CC1	79.4µM	·	·	·	?
CC(=O)N1CCN(C(=O)c2cc(-c3cccc(C(F)(F)F)c3)nc3c2cnn3C)CC1	–	?	·	·	?

Screening results as filed in PubChem BioAssay.
